In PubChem BioAssay (EPA / NIEHS) one finds outcome and AC50 data, which are given here for ten compounds.

Test [1] concerns the target Paired box protein Pax-6 (Homo sapiens) (UniProt P26367). As to the kind of experiment: ATG_Pax6_CIS: Attagene CIS-FACTORIAL HepG2 Assay for human Paired Box 6 (PAX6) (AID 2282956). As to conditions: HepG2 CIS-FACTORIAL PAX6 reporter transcription, RNA readout; actives raise or lower the signal. The gist of the method: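 Read-out is reporter transcript level, measured by RT-PCR with fluorescent primer extension and capillary electrophoresis after 24 h dosing of transfected HepG2 cells. Activity in either direction fitted relative to DMSO control.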

The nature of test [2]: ATG_PXRE_CIS: Attagene CIS-FACTORIAL HepG2 Assay for human Pregnane X Receptor Element (PXRE) (AID 2282957). The note with it: HepG2 Attagene CIS-FACTORIAL PXRE reporter, mRNA; actives raise or lower the signal. Summed up: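 Bidirectional activity, baselined to DMSO, derived from reporter mRNA fluorescence (RT-PCR plus capillary electrophoresis) in HepG2 cells bearing cis-promoter reporter units, 24 h exposure.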

Test [3] is described as follows: ATG_PPRE_CIS: Attagene CIS-FACTORIAL HepG2 Assay for human Peroxisome Proliferator-activated Response Element (PPRE) (AID 2282958). The note with it: HepG2 PPRE cis-element reporter, Attagene transcription factor profiling; actives raise or lower the signal. The gist of the method: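 HepG2 cells are transiently transfected with multiplexed cis-promoter reporter units to report endogenous PPAR activity. After 24 h dosing, reporter mRNA is read by RT-PCR and capillary electrophoresis. Fitting is bidirectional against DMSO.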

Test [4] is described as follows: ATG_RORE_CIS: Attagene CIS-FACTORIAL HepG2 Assay for human RAR-related Orphan Receptor Element (RORE) (AID 2282959). The note with it: HepG2 Attagene cis-factorial RORE reporter, mRNA; actives raise or lower the signal. The gist of the method: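 HepG2 cells carrying transiently transfected cis-regulated reporter units; RORE-driven reporter mRNA quantified 24 h post-dosing by RT-PCR, 6-FAM primer extension, HpaI digestion and capillary electrophoresis. Bidirectional fit versus DMSO.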

The nature of test [5]: ATG_Sox_CIS: Attagene CIS-FACTORIAL HepG2 Assay for human SRY-box transcription factor (SOX) (AID 2282960). The note with it: HepG2 Attagene cis-factorial SOX reporter, mRNA; actives raise or lower the signal. Summed up: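 HepG2 cells transiently transfected with multiple cis-regulated reporter units, then dosed for 24 h. Reporter mRNA quantified by RT-PCR, fluorescent labelling, HpaI digestion and capillary electrophoresis; bidirectional fit versus DMSO.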

Test [6] deals with Transcription factor Sp1 (Homo sapiens) (UniProt P08047). In words: ATG_Sp1_CIS: Attagene CIS-FACTORIAL HepG2 Assay for human Specificity Protein 1 (Sp1) (AID 2282961). The note with it: HepG2 Sp1 cis-reporter transcription, actives raise or lower the signal. Summed up:
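HepG2 cells transiently transfected with multiplexed cis-regulated reporter constructs, chemical exposure 24 h. Reporter mRNA quantified by RT-PCR with capillary electrophoresis; bidirectional fit relative to DMSO.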

Test [7] can be described thus: ATG_SREBP_CIS: Attagene CIS-FACTORIAL HepG2 Assay for human Sterol Regulatory Element Binding (SREBP) (AID 2282962). The note with it: HepG2 Attagene cis-factorial SREBP reporter, mRNA; actives raise or lower the signal. Summed up:
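Endogenous SREBP activity read as cis-element-driven reporter transcript in transiently transfected HepG2, 24 h post-dosing; quantified via RT-PCR plus capillary electrophoresis of fluorescent fragments. Gain or loss of signal fitted relative to DMSO baseline.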

Test [8] concerns the target Signal transducer and activator of transcription 3 (Homo sapiens) (UniProt P40763). In words: ATG_STAT3_CIS: Attagene CIS-FACTORIAL HepG2 Assay for human Signal Transducer and Activator of Transcription 3 (STAT3) (AID 2282963). As to conditions: HepG2, Attagene cis-factorial STAT3 reporter transcription; actives raise or lower the signal. The gist of the method:
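Cis-factorial format: endogenous transcription factors in HepG2 drive transfected reporter units. After 24 h treatment, reporter RNA was reverse-transcribed, amplified, FAM-labelled and HpaI-digested before CE analysis; activity scored in both directions against DMSO.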

The nature of test [9]: ATG_TA_CIS: Attagene CIS-FACTORIAL HepG2 Assay for human TA Basal Promoter (AID 2282964). The note with it: HepG2 Attagene CIS-factorial TA basal promoter reporter; actives raise or lower the signal. The gist of the method:
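HepG2 cells transiently transfected with multiple reporter units under cis promoter elements, reporting endogenous transcription factor activity; this endpoint tracks the TA basal promoter as background control. Reporter mRNA after 24 h dosing measured by RT-PCR/capillary electrophoresis; bidirectional fits versus DMSO.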

Test [10] in a line: ATG_TCF_b_cat_CIS: Attagene CIS-FACTORIAL HepG2 Assay for human T-Cell-Factor with beta-catenin (TCF/b-cat) (AID 2282965). As to conditions: HepG2 TCF/beta-catenin cis-reporter transcription, actives raise or lower the signal. Summed up: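 Endogenous TCF/LEF activity read as reporter transcript level via RT-PCR and capillary electrophoresis fluorescence in transfected HepG2, 24 h exposure; gain or loss of signal fitted against DMSO controls.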

Test [11] in a line: ATG_TAL_CIS: Attagene CIS-FACTORIAL HepG2 Assay for human TAL Basal Promoter (AID 2282966).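 Also: background control endpoint measuring basal TAL promoter reporter mRNA not a specific factor.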 As to conditions: HepG2 Attagene cis-factorial TAL promoter reporter; actives raise or lower the signal. The gist of the method: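 Human hepatoma HepG2 cells, transfected with promoter-regulated reporter units, were treated 24 h. Reporter transcript levels, measured through RT-PCR and capillary electrophoresis, were fitted for gain or loss relative to DMSO.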

A short description of test [12]: ATG_TGFb_CIS: Attagene CIS-FACTORIAL HepG2 Assay for human Transforming Growth Factor (TGF) (AID 2282967). The note with it: HepG2 Attagene CIS TGFb reporter, mRNA transcription; actives raise or lower the signal. Summed up: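 HepG2 cells transiently transfected with cis-promoter-driven multiple reporter units measure endogenous TF activity; reporter mRNA quantified at 24 h by RT-PCR, FAM labeling, HpaI digestion and capillary electrophoresis. Bidirectional fit vs DMSO.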

The nature of test [13]: ATG_VDRE_CIS: Attagene CIS-FACTORIAL HepG2 Assay for human Vitamin D Receptor Element (VDRE) (AID 2282968). As to conditions: HepG2 VDRE cis-reporter transcription, actives raise or lower the signal. The gist of the method: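 Measures endogenous factor activity through cis-element-driven reporter transcripts in transiently transfected HepG2. Cells are treated 24 h; reporter mRNA is quantified by RT-PCR and capillary electrophoresis; fitting is bidirectional.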

The target of test [14] is Estrogen receptor (Homo sapiens) (UniProt P03372). As to the kind of experiment: ATG_ERa_TRANS: Attagene TRANS-FACTORIAL HepG2 Assay for human Estrogen Receptor alpha (ERa) (AID 2282970; active = hit-call score of the fitted dose curve at least 0.9, where 1 is the maximum). As to conditions: HepG2 Attagene TRANS ERa GAL4 reporter, mRNA. Summed up: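 Signal derives from fluorescence of labelled reporter PCR fragments separated by capillary electrophoresis. HepG2 cells transiently carrying multiple GAL4-UAS reporter units were treated 24 hours, and induction above DMSO baseline was fitted as activity.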

Test [15] concerns the target X-box-binding protein 1 (Homo sapiens) (UniProt P17861). As to the kind of experiment: ATG_Xbp1_CIS: Attagene CIS-FACTORIAL HepG2 Assay for human X-box Binding Protein 1 (XBP1) (AID 2282972). As to conditions: HepG2 XBP1 cis-element reporter, Attagene multiplex; actives raise or lower the signal. The gist of the method:
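Reporter transcripts were quantified by RT-PCR with fluorescent primer extension and capillary electrophoresis after 24 h chemical exposure. Cells: transiently transfected HepG2 carrying cis-regulated reporter constructs; data fitted bidirectionally relative to DMSO.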

Test [16] is described as follows: ATG_M_19_TRANS: Attagene TRANS-FACTORIAL HepG2 Assay for M19 Transcription Factor (Internal Marker) (AID 2282974; active = hit-call score of the fitted dose curve at least 0.9, where 1 is the maximum). As to conditions: HepG2 Attagene TRANS-FACTORIAL M19 internal marker reporter. The gist of the method:
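HepG2 transiently transfected with GAL4-UAS multiplex reporter constructs, exposed 24 h; reporter RNA quantified by RT-PCR, 6-FAM labeling, HpaI digestion and capillary electrophoresis; internal background marker fitted upward versus DMSO.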

The nature of test [17]: ATG_PBREM_CIS: Attagene CIS-FACTORIAL HepG2 Assay for human Phenobarbital-responsive Enhancer Module (PBREM) (AID 2282955). The note with it: HepG2 PBREM cis-reporter, Attagene multiplexed transcription; actives raise or lower the signal. Summed up:
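HepG2 cells transiently transfected with multiple cis-regulated reporter units measure endogenous transcription factor activity; 24 h compound exposure. Reporter mRNA quantified by RT-PCR, fluorescent labelling, HpaI digestion and capillary electrophoresis; bidirectional fit versus DMSO.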

Test [18] addresses Nuclear receptor subfamily 1 group I member 3 (Homo sapiens) (UniProt Q14994). As to the kind of experiment: ATG_CAR_TRANS: Attagene TRANS-FACTORIAL HepG2 Assay for human Constitutive Androstane Receptor (CAR) (AID 2282969; active = hit-call score of the fitted dose curve at least 0.9, where 1 is the maximum;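 also: activators raise reporter mRNA above DMSO so AC50 marks induction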). The note with it: HepG2 Attagene TRANS-FACTORIAL CAR reporter. The gist of the method: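 Signal is reporter mRNA induction relative to DMSO, measured 24 h after dosing by RT-PCR with fluorescent primer extension and capillary electrophoresis. Human HepG2 liver cells carried transiently transfected chimeric NR-Gal4/GAL4-UAS reporter constructs.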

A short description of test [19]: ATG_GAL4_TRANS: Attagene TRANS-FACTORIAL HepG2 Assay for GAL4 (Internal Marker) (AID 2282976; active = hit-call score of the fitted dose curve at least 0.9, where 1 is the maximum). As to conditions: HepG2 Attagene TRANS GAL4 internal marker reporter. The gist of the method:
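Liver HepG2 line bearing multiplexed GAL4-UAS reporter constructs; 24 h chemical treatment. Transcripts were quantified as fluorescent fragments on capillary electrophoresis after RT-PCR and HpaI cut, with activity fitted upward from DMSO.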

The structures appear in SMILES notation. Results filed as inconclusive are left out. Activity calls are given as the source filed them. The calls were made as follows, unless noted: active = hit-call score of the fitted dose curve at least 0.9, where 1 is the maximum; inactive = score below 0.9.

Chain of Signal transducer and activator of transcription 3 (Homo sapiens) (P40763 whole entry, looked up): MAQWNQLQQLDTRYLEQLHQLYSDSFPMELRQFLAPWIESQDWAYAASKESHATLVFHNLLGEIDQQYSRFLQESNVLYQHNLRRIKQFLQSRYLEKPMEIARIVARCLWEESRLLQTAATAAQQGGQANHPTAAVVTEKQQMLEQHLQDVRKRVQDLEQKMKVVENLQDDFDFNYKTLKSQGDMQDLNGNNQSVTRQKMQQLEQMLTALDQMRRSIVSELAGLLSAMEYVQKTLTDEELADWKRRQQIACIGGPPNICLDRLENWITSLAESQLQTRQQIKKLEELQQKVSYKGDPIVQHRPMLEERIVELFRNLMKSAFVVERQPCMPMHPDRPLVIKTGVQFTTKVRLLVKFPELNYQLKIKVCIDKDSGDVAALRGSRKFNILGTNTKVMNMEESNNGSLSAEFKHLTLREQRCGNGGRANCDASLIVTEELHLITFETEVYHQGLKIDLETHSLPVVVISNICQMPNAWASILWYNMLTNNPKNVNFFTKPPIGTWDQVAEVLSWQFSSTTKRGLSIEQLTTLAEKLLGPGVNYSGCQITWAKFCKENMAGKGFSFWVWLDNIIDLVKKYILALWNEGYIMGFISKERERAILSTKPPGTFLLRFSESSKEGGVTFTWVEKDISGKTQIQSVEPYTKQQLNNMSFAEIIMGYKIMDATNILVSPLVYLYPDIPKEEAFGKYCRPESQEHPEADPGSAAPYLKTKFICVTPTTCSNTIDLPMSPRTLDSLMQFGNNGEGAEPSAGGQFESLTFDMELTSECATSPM
Chain of Paired box protein Pax-6 (Homo sapiens) (P26367 whole entry, looked up): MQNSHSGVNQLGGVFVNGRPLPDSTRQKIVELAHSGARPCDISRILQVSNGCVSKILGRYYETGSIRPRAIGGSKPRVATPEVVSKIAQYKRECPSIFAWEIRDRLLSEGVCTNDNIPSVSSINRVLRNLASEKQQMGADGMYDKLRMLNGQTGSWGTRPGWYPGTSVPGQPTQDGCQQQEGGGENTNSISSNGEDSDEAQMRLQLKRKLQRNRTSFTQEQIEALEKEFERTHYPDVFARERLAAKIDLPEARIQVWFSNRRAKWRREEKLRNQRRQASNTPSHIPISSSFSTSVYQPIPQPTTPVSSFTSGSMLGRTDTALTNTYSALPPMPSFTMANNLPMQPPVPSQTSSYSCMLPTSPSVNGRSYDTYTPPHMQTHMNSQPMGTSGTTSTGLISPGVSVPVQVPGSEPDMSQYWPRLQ
Chain of Estrogen receptor (Homo sapiens) (P03372 whole entry, looked up, the tested form may be a part): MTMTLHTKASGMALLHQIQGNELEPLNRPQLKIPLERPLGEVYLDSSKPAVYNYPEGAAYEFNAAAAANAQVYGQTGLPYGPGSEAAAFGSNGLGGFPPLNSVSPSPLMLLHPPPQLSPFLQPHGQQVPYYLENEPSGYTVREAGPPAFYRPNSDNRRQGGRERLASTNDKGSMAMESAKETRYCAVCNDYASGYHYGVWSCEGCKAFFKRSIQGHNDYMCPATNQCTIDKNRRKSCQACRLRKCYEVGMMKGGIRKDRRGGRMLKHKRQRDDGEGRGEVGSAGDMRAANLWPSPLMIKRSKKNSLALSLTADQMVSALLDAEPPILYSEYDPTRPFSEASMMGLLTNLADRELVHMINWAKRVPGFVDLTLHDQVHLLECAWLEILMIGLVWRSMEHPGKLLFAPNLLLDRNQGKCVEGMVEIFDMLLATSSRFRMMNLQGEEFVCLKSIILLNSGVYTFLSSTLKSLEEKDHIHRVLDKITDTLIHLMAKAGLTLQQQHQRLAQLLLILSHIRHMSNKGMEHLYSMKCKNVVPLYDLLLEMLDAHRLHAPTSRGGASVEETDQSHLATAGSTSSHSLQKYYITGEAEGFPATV
Chain of Transcription factor Sp1 (Homo sapiens) (P08047 whole entry, looked up): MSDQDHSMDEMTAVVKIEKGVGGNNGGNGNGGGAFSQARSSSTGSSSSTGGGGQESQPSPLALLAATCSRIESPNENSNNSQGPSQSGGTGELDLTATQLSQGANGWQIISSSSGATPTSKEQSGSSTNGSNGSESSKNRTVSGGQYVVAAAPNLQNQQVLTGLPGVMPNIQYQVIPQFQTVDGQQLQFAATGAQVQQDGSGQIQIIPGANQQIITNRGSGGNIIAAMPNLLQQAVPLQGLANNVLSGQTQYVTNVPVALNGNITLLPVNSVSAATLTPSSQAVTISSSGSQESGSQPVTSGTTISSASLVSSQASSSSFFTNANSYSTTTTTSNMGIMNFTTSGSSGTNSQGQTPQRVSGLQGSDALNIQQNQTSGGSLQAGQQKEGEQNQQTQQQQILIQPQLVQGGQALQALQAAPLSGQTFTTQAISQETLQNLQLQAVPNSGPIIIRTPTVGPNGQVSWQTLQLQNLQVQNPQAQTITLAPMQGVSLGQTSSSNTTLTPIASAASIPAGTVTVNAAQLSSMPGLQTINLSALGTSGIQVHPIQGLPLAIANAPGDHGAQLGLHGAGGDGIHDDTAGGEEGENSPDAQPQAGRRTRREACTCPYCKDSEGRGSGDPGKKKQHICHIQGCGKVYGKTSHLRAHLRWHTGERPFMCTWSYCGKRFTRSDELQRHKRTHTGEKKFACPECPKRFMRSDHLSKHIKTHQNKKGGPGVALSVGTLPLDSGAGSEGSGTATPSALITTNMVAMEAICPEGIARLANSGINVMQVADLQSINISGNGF
Chain of Nuclear receptor subfamily 1 group I member 3 (Homo sapiens) (Q14994 whole entry, looked up, the tested form may be a part): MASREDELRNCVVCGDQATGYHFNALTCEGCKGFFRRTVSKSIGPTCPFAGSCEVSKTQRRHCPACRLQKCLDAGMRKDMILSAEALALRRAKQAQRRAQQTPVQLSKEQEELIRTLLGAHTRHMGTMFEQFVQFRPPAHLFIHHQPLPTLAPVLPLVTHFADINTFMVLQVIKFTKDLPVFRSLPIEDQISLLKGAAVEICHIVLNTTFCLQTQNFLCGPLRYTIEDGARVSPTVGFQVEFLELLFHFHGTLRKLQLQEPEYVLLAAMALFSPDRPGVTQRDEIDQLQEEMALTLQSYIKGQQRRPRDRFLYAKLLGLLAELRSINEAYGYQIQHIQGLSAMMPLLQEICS
Chain of X-box-binding protein 1 (Homo sapiens) (P17861 whole entry, looked up): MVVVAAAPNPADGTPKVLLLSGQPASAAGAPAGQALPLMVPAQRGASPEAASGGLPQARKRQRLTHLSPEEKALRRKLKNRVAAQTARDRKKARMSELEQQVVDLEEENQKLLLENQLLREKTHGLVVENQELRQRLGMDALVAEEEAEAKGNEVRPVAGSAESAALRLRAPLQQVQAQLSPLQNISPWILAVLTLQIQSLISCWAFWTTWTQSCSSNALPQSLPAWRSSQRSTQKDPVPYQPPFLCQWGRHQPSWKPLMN

Regarding `Cc1ccccc1CCO`, the call in [1], in test [3], in test [4], in test [5], in test [6] and in [7] was inactive. The call in test [8], in test [9], in test [10], in [11], in test [12] and in test [13] was inactive. The AC50 in test [2] was 26.6 µM (active).

For `CCCCCCC=O`, the call in test [1], in [2], in test [4], in test [5], in [6] and in [7] was inactive. The result in [8], in test [9], in [10], in test [11], in test [12] and in test [13] was inactive. For the same compound, the call in [15] and in test [16] was inactive. The AC50 in test [3] was 81.6 µM (active); in test [14] it was 19 µM (active).

For the compound `CC(=O)OCC=C(C)C`, the result in test [17], in [1], in test [3], in test [4], in [5] and in [6] was inactive. Further, the compound was called inactive in test [7], in test [9], in test [10], in [11], in test [12] and in test [13]. In addition, the compound was classed as inactive in [18], in test [14], in [15] and in [19].

For `CC(C)=CCl`, the outcome in test [17], in test [1], in test [4], in test [5], in test [6] and in test [7] was inactive. For the same compound, the outcome in test [8], in [9], in test [10], in test [11], in test [13] and in test [14] was inactive. The outcome in [15] was inactive.

`CC1=NN(c2ccc(S(=O)(=O)O)cc2)C(=O)C1N=Nc1ccccc1` (stereo not given): the outcome in [17], in test [1], in [3], in [4], in test [5] and in [6] was inactive. Moreover, the call in test [7], in [8], in [10], in [11], in test [12] and in test [13] was inactive. The call in [18], in test [14] and in test [15] was inactive.

Regarding `CCCC=C(C=O)CC`, the outcome in [17], in test [1], in test [4], in test [5], in [6] and in test [7] was inactive. For the same compound, the outcome in test [8], in [9], in test [10], in [11], in test [13] and in [14] was inactive. For the same compound, the compound was called inactive in test [15] and in test [16].

On to `CC1(C)CCC[C@]2(C)[C@H]3CC(=O)O[C@]3(C)CC[C@@H]12`, for which the outcome in test [17], in [1], in [3], in test [4], in test [5] and in test [6] was inactive. The result in test [8], in test [9], in [10], in test [11] and in test [15] was inactive. The concentration at half-maximal activity (AC50) is 32.3 µM (active) in test [7] and 2.7 µM (active) in test [14].

On to `O=C(OCc1ccccc1)c1ccc(O)cc1`, for which the AC50 in test [17] was 63.7 µM (active); in [1] it was 144 µM (active); in test [5], 100 µM (active); in test [7], 72.8 µM (active); in test [9], 100 µM (active); in [10] it was 124 µM (active). The AC50 was 26.7 µM (active) in [14] and 147 µM (active) in [15]. Further, the outcome in test [4], in [6], in test [8], in [11], in test [12] and in [16] was inactive.

Turning to `Nc1nc(N)nc(-c2ccccc2)n1`, the result in test [17], in [1], in test [3], in test [4], in [5] and in test [6] was inactive. For the same compound, the call in test [7], in [10], in [11], in test [12], in [18] and in test [14] was inactive. Also, in test [15], the outcome was inactive.

Regarding `CCOC(=O)OC(=O)OCC`, the outcome in test [17], in test [1], in test [5], in test [6], in [7] and in test [8] was inactive. For the same compound, the call in [9], in [10], in test [11], in [12], in [13] and in test [15] was inactive. The outcome in [19] was inactive.
